TDP1 cell CPT: growth inhibition of DT40 Tdp1-/-;hTDP1 cells with camptothecin (screen for TDP1 inhibitors); Potency, µM (doses to about 46.2 µM), without a hit: at the top dose activity change, negative = growth inhibition, actives largely listed as inhibitors; AID 686979; chicken DT40 Tdp1-/-;hTDP1 cells + 20 nM CPT, ATP luminescence, 48 h; 420,000 tested, 12% active; note: potency is the fitted concentration of half-maximal effect; nearly all actives have a fitted effect of over 55% in size
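Cell growth measured by CellTiter-Glo luminescence after a minimum 48 h, 37 C compound exposure with 20 nM CPT in Tdp1-knockout DT40 cells stably expressing hTDP1, seeded 400/well; qHTS titration format.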
ELG1 repair inh: ELG1-dependent DNA repair inhibition; Potency, µM (top dose mostly 46.1 µM), without a hit: top-dose activity change, negative = inhibition, hits mostly inhibitors; 330,000 tested, 2.3% active; AID 504467; HEK293T ELG1-luciferase reporter, luminescence, 16 h; DNA damage induced by 5-fluorouridine; note: potency is the fitted concentration of half-maximal effect; nearly all actives have a fitted effect of over 55% in size
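HEK293T cells expressing luciferase-tagged ELG1 (2,000/well) received 5-Fluorouridine plus compound or DMSO for 16 hr at 37 °C. Luciferase was read by ONE-Glo luminescence after 30 min at room temperature.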
TDP1 cell noCPT: qHTS for Inhibitors of human tyrosyl-DNA phosphodiesterase 1 (TDP1): qHTS in cells in absence of CPT; 420,000 tested, 15% active; Potency, µM (series often up to 46.2 µM), without a hit: top-dose activity change, negative = growth inhibition, hits mostly inhibitors; DT40 Tdp1-/- hTDP1 cells, no CPT, ATP luminescence, 48 h; note: potency is the fitted concentration of half-maximal effect; nearly all actives have a fitted effect of over 55% in size
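No-CPT arm: Tdp1-/-;hTDP1 DT40 cells (400/well) plus compounds, incubated ≥48 hr at 37 °C. Readout CellTiter-Glo luminescence.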
Gal4-VP16 FLuc: Gal4-VP16 reporter inhibition counter-screen. AID 2546. 310,000 tested, 3.5% active. Drosophila S2 Gal4-VP16 UAS-luciferase, luminescence, 20 h. Potency, µM (highest dose often 53.6 µM), without a hit: at the highest dose activity, negative = inhibition, hits mostly inhibitors;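 note: Gal4-VP16 expression switched on by copper sulfate through the metallothionein promoter; potency is the fitted concentration of half-maximal effect; nearly all actives have a fitted effect of over 50% in size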
IL-1B inflam inh: inflammasome signaling inhibition, IL-1 beta readout; THP-1 LPS/ATP IL-1B secretion, AlphaLISA, 16 h; hits give low values; activity change, % at 57.5 µM; 360,000 tested, 4.7% active; AID 743279; in the data active = activity change below about -50%; inconclusive = mostly about -30% to -49%
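THP-1 cells pretreated 1 hr with compounds (up to 57.5 uM final), then stimulated with LPS (250 ng/mL final) plus ATP (1.25 mM final); secreted IL-1B measured by AlphaLISA after 16 hr, decreased signal indicating inhibition.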
RORg inh: inhibitors of mouse ROR gamma transcriptional activity | Drosophila S2 Gal4-RORgamma UAS-luciferase reporter, 20 h | Potency, µM (top dose mostly 53.6 µM), for the others: at the top dose activity change, negative = inhibition, usual class: inhibitors | P51450 | 310,000 tested, 5.4% active; note: potency is the fitted concentration of half-maximal effect; nearly all actives have a fitted effect of over 60% in size
Target sequence (P51450 whole entry, looked up, the tested form may be a part): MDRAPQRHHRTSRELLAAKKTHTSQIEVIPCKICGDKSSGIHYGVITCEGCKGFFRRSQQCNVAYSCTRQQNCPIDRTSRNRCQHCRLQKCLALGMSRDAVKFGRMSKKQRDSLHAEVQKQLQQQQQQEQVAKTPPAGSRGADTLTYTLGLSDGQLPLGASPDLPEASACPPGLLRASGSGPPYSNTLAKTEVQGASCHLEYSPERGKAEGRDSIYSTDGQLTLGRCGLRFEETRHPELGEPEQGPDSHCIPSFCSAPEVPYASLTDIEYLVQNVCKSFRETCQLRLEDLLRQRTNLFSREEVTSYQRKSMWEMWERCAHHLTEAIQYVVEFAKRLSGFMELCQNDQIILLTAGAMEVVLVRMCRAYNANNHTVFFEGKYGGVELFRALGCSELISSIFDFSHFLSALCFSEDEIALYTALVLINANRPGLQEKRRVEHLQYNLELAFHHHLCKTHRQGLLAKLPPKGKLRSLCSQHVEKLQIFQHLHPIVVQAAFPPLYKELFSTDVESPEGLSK
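Luminescence from a UAS-regulated Photinus luciferase reporter in stably transfected Drosophila Schneider cells is measured; decreased signal marks ROR gamma inhibition. Fusion expression is induced by 700 uM copper sulfate for 20 hr.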
An asterisk follows results filed as active; i = inactive; ? = inconclusive; . = not tested or not shown; [ ] = dose if it differs, or a comment. Sampled rows, rich in hits. Any-hit rate of the full collection: about 21%. Unless noted, calls come from the whole dose curve; as a rule, active = well fitted curve in the direction sought with a large enough effect; inconclusive = small, poorly fitted or top-dose-only effect, or another doubt; inactive = no such curve, though single readings can be large; an effect the other way counts as inactive or inconclusive. % is set by controls: 0 for no effect and ±100 for the full control effect.

SMILES	TDP1 cell CPT	ELG1 repair inh	TDP1 cell noCPT	Gal4-VP16 FLuc	IL-1B inflam inh	RORg inh
Cc1cccnc1C1=NOC(Cc2ccccc2)C(=O)N1Cc1ccc2c(c1)OCO2 (stereo not given)	-2.0%	.	?	.	8.8	.
N=c1ccn(Cc2cccc(F)c2)cc1	?	2.5%	18.4µM*	10µM*	14.9	?
O=C(NCc1ccc2c(c1)CCN2C(=O)c1ccc(F)cc1)c1cc2ccccc2[nH]1	16.4µM*	.	?	.	.	.
Brc1ccc(OCCCCCN2CCOCC2)cc1	3.0%	-17.6%	-5.7%	1.0%	-59.0*	15.1%
COc1ccc(C2(c3ccc(OC)cc3)NC(=O)N(CC(=O)NC(C)C)C2=O)cc1	-15.4%	-3.6%	-13.8%	-4.6%	-11.4	-3.0%
CCOC(=O)N1CCN(C(=O)c2nn(C)c3c2CSc2ccccc2-3)CC1	?	4.1%	16.4µM*	3.6%	-17.0	-18.4%
CNC(=S)N=Nc1c(O)[nH]c2ccc(C(C)C)cc12	?	-4.9%	18.4µM*	2.82µM*	0.0	3.98µM*
CCC(=O)C1CCCN(C(=O)CCc2nnc(C3(c4ccc(Cl)cc4)CCC3)o2)C1 (stereo not given)	23.1µM*	?	?	-2.8%	0.7	35.8%
COc1cc(CCCN2C(=S)NC[C@H]2Cc2ccc(O)cc2)cc(OC)c1OC	?	?	14.6µM*	-9.4%	2.0	33.4%
CCC(C)C(N)C(=O)N1CCCC1C(=O)NC(C(=O)O)C(C)CC (stereo not given)	0.2%	.	1.5%	.	0.0	.
COc1ccc(Cl)cc1NC(=O)c1cc2nc(-c3ccc(C)cc3)cc(C(F)(F)F)n2n1	-1.3%	.	?	.	.	.
N=c1n(CCN2CCCC2)c2ccccc2n1CC(O)c1ccco1 (stereo not given)	-25.6%	20.1%	-12.6%	-1.6%	-25.8	0.2%
CCOC(=O)N(NC(=O)C(O)(c1ccccc1)c1ccccc1)c1ccccc1	-18.6%	-10.0%	25.9µM*	-4.3%	-6.2	-8.9%
Cc1ccc(-c2ccc(CN3C(C(C)C)C(=O)N(Cc4cn(CCC5OCCO5)nn4)CCS3(=O)=O)cc2)c(C)c1 (stereo not given)	9.2µM*	.	18.4µM*	.	?	.
CCOC(=O)c1[nH]c(C)c(C(=O)Nc2ccc(C)cc2C)c1C	2.31µM*	-1.7%	1.3µM*	-17.0%	-8.4	?
COc1cc(OC)c(/C=N/NC(N)=S)cc1Br	?	?	?	?	i	8.91µM*
CCOC(=O)OCC1OC(C#Cc2ccc(Br)cc2)C=CC1OC(=O)OCC (stereo not given)	.	.	.	2.8%[10 µM]	.	32.8%[10 µM]
O=C(/C=C/c1cn(-c2ccccc2)nc1-c1cccc(Cl)c1)N1CCN(c2ccccn2)CC1	?	20.6µM*	?	0.0%[10 µM]	?	36.1%
CCCCCn1c(=O)[nH]c2cc(C(=O)NCCN3C(C)CCCC3C)ccc2c1=O (stereo not given)	-26.3%	-7.7%	?	-6.7%	2.3	-2.6%
CC(C)NC(=S)NC(c1ccccc1)(c1ccccc1)c1ccccc1	?	?	23.1µM*	3.16µM*	-1.3	?
CC(C)(C)C(=O)Nc1cccc(-c2cn3cccnc3n2)c1	-2.3%	.	-6.5%	.	.	.
Cc1c(Cl)cccc1NC(=O)N1CCCN(c2nc(-c3ccccc3)ns2)CC1	?	-14.9%	?	3.9%	-60.5*	10.6%
Cc1cccc(C(c2sc3nc(-c4ccco4)nn3c2O)N2CCOCC2)c1 (stereo not given)	-0.2%	.	-23.2%	.	.	.
COc1cccc(-c2nn(-c3ccccc3)cc2C(=O)OCC(=O)Nc2ncc(Cl)cc2Cl)c1	?	20.6µM*	?	4.4%	-3.7	?
CCOC(=O)c1[nH]c(C)c(C(=O)NCC2CCCO2)c1C (stereo not given)	-12.5%	0.731µM*	-1.1%	21.7%	5.9	31.4%

Assay outcomes (PubChem BioAssay)
